In ChEMBL document CHEMBL1961873, “Compounds: GSK PKIS; Assays: Nanosyn kinase panel” (2012):

What was measured:
[1] = target: Ribosomal protein S6 kinase alpha-6 (Homo sapiens) (UniProt Q9UK32); conditions: at 1 µM;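 also: each value is a mean inhibition of RSK4 from a GSK PKIS panel screen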
[2] = target: T1, Serine/threonine-protein kinase Sgk1 (Homo sapiens) (UniProt O00141); conditions: at 0.1 µM
T1 sequence (whole entry): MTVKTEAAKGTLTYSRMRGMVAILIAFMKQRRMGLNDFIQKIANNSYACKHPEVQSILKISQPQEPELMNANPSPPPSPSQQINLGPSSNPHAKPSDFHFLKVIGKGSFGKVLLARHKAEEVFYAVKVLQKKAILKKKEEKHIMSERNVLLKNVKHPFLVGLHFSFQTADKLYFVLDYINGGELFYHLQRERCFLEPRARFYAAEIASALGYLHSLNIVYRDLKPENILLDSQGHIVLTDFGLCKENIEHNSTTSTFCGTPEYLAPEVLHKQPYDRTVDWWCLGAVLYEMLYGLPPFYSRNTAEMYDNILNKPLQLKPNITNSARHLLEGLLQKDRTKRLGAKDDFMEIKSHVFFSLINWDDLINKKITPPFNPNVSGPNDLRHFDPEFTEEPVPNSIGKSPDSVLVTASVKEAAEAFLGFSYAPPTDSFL

[3] = target: T1, Serine/threonine-protein kinase Sgk1 (Homo sapiens); conditions: at 1 µM
[4] = target: T2, Serine/threonine-protein kinase Sgk2 (Homo sapiens) (UniProt Q9HBY8); conditions: at 0.1 µM
T2 sequence (whole entry): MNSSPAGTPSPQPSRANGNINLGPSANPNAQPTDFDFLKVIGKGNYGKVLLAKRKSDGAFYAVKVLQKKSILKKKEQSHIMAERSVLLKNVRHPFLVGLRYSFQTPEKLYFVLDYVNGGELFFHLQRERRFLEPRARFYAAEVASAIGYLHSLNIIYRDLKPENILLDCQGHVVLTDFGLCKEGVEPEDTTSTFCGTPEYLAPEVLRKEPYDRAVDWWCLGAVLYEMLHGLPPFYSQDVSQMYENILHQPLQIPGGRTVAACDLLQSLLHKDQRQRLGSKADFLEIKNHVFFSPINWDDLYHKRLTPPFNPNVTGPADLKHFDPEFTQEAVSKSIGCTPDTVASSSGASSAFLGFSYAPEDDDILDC

[5] = target: T2, Serine/threonine-protein kinase Sgk2 (Homo sapiens); conditions: at 1 µM
[6] = target: T3, Serine/threonine-protein kinase Sgk3 (Homo sapiens) (UniProt Q96BR1); conditions: at 0.1 µM
T3 sequence (whole entry): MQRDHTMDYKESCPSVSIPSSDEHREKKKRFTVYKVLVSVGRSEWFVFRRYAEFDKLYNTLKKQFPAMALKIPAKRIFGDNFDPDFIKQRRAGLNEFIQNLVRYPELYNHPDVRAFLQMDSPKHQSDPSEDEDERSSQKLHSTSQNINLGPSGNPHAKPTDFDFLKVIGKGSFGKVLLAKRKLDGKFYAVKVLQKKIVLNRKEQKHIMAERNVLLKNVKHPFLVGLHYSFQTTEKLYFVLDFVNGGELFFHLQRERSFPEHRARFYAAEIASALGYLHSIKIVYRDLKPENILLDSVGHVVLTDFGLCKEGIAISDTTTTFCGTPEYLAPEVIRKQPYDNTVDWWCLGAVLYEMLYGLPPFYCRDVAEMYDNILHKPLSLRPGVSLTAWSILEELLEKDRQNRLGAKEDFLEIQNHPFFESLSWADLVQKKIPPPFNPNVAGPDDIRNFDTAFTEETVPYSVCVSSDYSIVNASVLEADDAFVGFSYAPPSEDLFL

[7] = target: T3, Serine/threonine-protein kinase Sgk3 (Homo sapiens); conditions: at 1 µM
[8] = target: 5'-AMP-activated protein kinase catalytic subunit alpha-1 (Homo sapiens) (UniProt Q13131); conditions: at 0.1 µM
[9] = target: 5'-AMP-activated protein kinase catalytic subunit alpha-1 (Homo sapiens) (UniProt Q13131); conditions: at 1 µM
[10] = target: 5'-AMP-activated protein kinase catalytic subunit alpha-2 (Homo sapiens) (UniProt P54646); conditions: at 0.1 µM
[11] = target: 5'-AMP-activated protein kinase catalytic subunit alpha-2 (Homo sapiens) (UniProt P54646); conditions: at 1 µM
[12] = target: T4, NUAK family SNF1-like kinase 1 (Homo sapiens) (UniProt O60285); conditions: at 0.1 µM
T4 sequence (whole entry): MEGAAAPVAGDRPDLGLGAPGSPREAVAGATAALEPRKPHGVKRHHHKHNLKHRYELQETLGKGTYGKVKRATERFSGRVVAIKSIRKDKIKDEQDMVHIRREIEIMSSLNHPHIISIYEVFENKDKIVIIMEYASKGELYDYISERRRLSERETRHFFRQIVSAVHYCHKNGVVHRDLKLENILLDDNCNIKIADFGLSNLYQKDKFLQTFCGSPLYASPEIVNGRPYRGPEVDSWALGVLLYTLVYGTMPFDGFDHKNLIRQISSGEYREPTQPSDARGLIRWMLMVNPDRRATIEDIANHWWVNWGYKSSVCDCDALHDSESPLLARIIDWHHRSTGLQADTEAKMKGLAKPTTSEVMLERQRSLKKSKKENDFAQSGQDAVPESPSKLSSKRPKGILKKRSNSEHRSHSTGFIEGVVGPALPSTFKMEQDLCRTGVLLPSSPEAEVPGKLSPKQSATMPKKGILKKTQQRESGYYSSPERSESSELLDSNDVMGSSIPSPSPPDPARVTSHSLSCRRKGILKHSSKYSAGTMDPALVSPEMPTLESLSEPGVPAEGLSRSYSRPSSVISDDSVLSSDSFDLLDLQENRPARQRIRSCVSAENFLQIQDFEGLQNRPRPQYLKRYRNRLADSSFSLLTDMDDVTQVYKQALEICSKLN

[13] = target: T4, NUAK family SNF1-like kinase 1 (Homo sapiens); conditions: at 1 µM
[14] = target: T5, Serine/threonine-protein kinase BRSK1 (Homo sapiens) (UniProt Q8TDC3); conditions: at 0.1 µM
T5 sequence (whole entry): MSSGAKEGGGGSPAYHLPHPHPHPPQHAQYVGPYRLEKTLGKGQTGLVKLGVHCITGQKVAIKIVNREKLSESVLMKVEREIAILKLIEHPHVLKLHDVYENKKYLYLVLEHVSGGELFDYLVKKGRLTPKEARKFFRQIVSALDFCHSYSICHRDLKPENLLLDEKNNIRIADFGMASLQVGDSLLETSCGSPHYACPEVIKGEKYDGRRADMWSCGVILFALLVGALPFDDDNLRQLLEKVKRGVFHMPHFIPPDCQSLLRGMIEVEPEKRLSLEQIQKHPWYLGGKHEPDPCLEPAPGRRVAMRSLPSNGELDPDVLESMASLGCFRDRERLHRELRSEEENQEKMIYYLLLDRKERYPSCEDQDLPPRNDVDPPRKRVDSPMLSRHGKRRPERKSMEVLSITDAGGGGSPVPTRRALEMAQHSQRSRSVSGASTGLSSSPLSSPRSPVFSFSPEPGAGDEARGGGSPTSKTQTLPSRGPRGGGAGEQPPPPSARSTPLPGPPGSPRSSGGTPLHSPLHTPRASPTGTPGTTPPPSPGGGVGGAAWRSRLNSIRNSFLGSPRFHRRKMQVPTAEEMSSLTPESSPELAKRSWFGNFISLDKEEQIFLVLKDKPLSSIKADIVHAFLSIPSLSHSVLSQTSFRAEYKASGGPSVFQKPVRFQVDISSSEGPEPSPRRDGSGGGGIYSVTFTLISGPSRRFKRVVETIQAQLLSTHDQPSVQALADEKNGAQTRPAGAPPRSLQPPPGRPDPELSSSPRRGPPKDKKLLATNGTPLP

[15] = target: T5, Serine/threonine-protein kinase BRSK1 (Homo sapiens); conditions: at 1 µM
[16] = target: T6, Serine/threonine-protein kinase BRSK2 (Homo sapiens) (UniProt Q8IWQ3); conditions: at 0.1 µM
T6 sequence (whole entry): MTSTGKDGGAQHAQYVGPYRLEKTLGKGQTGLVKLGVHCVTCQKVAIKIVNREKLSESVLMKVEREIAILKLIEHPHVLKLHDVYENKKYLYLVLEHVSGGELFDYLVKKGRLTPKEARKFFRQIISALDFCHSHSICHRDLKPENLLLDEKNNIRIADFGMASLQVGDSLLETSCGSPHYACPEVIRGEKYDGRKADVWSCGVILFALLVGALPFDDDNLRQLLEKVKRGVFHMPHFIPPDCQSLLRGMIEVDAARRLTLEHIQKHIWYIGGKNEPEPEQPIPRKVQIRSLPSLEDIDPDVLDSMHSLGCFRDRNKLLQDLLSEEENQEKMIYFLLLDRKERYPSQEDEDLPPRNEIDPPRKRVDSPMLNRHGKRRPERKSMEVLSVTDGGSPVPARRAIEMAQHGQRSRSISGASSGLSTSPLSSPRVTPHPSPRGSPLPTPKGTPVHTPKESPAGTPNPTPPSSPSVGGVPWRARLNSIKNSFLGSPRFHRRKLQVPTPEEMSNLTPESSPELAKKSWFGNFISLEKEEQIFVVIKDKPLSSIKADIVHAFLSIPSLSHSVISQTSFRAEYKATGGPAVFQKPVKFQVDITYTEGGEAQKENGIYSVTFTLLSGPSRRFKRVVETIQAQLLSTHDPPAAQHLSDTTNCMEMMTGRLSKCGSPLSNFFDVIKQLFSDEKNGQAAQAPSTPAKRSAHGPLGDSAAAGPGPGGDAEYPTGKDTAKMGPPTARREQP

[17] = target: T6, Serine/threonine-protein kinase BRSK2 (Homo sapiens); conditions: at 1 µM
[18] = target: Calcium/calmodulin-dependent protein kinase type 1D (Homo sapiens) (UniProt Q8IU85); conditions: at 0.1 µM
[19] = target: Calcium/calmodulin-dependent protein kinase type 1D (Homo sapiens) (UniProt Q8IU85); conditions: at 1 µM
[20] = target: Calcium/calmodulin-dependent protein kinase type II subunit alpha (Homo sapiens) (UniProt Q9UQM7); conditions: at 0.1 µM;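 also: reported values are averages (mean inhibition of CAMK2A)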
Sequence of Calcium/calmodulin-dependent protein kinase type II subunit alpha (Homo sapiens) (Q9UQM7 whole entry): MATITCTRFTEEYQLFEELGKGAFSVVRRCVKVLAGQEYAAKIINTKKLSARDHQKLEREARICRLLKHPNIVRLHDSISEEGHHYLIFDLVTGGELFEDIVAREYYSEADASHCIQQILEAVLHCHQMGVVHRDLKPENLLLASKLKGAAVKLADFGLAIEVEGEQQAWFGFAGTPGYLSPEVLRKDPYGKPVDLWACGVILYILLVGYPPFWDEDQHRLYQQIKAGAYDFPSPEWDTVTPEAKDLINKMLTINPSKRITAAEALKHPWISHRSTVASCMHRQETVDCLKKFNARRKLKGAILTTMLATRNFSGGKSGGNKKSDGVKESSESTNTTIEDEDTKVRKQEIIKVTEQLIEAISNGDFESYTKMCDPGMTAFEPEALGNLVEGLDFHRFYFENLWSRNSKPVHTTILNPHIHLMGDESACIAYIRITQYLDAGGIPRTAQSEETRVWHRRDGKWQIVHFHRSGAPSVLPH

Sequence of 5'-AMP-activated protein kinase catalytic subunit alpha-1 (Homo sapiens) (Q13131 whole entry, looked up): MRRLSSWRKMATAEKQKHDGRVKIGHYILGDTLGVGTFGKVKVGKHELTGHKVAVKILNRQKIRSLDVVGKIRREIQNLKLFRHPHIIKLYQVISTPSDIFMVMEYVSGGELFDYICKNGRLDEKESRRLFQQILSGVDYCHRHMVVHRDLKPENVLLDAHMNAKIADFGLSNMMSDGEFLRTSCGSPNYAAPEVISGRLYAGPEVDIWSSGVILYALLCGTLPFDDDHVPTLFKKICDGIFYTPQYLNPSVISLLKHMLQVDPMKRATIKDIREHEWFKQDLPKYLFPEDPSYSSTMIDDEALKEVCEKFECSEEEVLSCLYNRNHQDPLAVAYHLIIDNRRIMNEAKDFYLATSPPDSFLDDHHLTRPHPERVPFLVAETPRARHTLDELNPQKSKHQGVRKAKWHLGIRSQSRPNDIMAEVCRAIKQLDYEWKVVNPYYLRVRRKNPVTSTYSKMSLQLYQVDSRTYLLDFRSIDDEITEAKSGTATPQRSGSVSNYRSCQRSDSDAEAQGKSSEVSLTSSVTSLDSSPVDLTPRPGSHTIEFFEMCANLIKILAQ
Sequence of Calcium/calmodulin-dependent protein kinase type 1D (Homo sapiens) (Q8IU85 whole entry, looked up): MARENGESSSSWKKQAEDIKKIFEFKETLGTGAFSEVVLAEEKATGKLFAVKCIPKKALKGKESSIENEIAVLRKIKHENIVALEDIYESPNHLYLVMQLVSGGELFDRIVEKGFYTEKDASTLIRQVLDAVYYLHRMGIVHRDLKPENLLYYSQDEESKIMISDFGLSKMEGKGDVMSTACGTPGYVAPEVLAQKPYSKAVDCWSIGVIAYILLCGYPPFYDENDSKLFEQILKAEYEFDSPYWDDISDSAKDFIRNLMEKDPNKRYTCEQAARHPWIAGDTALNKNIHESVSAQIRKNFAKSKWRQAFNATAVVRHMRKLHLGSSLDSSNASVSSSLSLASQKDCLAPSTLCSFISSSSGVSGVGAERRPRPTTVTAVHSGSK
Sequence of Ribosomal protein S6 kinase alpha-6 (Homo sapiens) (Q9UK32 whole entry): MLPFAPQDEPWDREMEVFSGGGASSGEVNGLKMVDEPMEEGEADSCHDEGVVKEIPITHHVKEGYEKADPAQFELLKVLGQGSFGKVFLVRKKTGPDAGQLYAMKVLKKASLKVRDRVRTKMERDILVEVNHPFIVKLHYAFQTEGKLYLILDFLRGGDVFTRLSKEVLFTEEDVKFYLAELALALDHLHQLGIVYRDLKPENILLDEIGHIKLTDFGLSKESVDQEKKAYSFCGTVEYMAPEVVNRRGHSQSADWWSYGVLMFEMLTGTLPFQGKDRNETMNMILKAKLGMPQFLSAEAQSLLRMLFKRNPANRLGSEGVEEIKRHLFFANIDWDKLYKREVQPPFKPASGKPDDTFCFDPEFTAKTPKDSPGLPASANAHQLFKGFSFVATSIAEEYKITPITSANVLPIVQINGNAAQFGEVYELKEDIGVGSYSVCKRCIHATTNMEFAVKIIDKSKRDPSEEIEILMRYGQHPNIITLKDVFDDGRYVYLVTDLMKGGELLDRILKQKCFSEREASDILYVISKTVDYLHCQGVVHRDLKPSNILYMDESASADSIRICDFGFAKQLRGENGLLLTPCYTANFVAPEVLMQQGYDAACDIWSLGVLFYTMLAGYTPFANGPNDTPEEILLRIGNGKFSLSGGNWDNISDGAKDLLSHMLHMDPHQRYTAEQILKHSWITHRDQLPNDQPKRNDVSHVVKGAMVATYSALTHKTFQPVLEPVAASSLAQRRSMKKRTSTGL
Sequence of 5'-AMP-activated protein kinase catalytic subunit alpha-2 (Homo sapiens) (P54646 whole entry, looked up): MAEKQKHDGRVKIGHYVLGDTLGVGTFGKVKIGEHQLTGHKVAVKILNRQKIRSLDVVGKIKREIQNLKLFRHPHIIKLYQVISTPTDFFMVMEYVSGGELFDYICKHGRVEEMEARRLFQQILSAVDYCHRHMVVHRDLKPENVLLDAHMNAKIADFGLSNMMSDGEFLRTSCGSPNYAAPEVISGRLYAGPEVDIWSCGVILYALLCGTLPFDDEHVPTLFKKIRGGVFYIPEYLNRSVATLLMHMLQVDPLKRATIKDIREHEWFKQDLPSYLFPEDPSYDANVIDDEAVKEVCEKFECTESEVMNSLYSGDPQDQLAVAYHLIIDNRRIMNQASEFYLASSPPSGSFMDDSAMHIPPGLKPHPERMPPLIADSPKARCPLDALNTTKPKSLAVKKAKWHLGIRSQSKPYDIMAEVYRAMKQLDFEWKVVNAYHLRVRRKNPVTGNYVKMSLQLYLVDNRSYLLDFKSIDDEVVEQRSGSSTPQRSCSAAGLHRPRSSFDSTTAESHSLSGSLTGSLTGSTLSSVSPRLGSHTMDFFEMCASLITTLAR

SMILES: CN1CCC(n2cnc(-c3ccc(F)cc3)c2-c2ccnc(NCCO)n2)CC1
- inhibition [1]: 1.96%
- inhibition [2]: 3.61%
- inhibition [3]: 6.71%
- inhibition [4]: 0.04%
- inhibition [5]: 5.93%
- inhibition [6]: 5.14%
- inhibition [7]: 3.95%
- inhibition [8]: 2.98%
- inhibition [9]: 6.22%
- inhibition [10]: 1.25%
- inhibition [11]: 3.88%
- inhibition [12]: 1.51%
- inhibition [13]: 0.83%
- inhibition [14]: 1.04%
- inhibition [15]: 3.71%
- inhibition [16]: 2.24%
- inhibition [17]: 6.29%
- inhibition [18]: -1.1%
- inhibition [19]: -1.38%
- inhibition [20]: 8.05%

SMILES: Cc1ccc(-c2cc3c(NC(=O)C4CC4)ncnc3o2)cc1
- inhibition [1]: 2.4%
- inhibition [2]: 2.2%
- inhibition [3]: 3%
- inhibition [4]: 5.33%
- inhibition [5]: 8.63%
- inhibition [6]: 3.61%
- inhibition [7]: 4.02%
- inhibition [8]: 3.13%
- inhibition [9]: 5.1%
- inhibition [10]: 2.34%
- inhibition [11]: 5.09%
- inhibition [12]: 2.09%
- inhibition [13]: 6.68%
- inhibition [14]: 2.59%
- inhibition [15]: 4.69%
- inhibition [16]: 2.82%
- inhibition [17]: 4.69%
- inhibition [18]: 0.92%
- inhibition [19]: 1.61%
- inhibition [20]: 4.04%

SMILES: COC(=O)Nc1nc2ccc(Oc3ccc(NC(=O)Nc4cc(C(F)(F)F)ccc4F)cc3)cc2s1
- inhibition [1]: 1.65%
- inhibition [2]: 0.33%
- inhibition [3]: 0.95%
- inhibition [4]: -4.85%
- inhibition [5]: 0.53%
- inhibition [6]: 1.37%
- inhibition [7]: 1.57%
- inhibition [8]: -0.71%
- inhibition [9]: 0.03%
- inhibition [10]: 0.72%
- inhibition [11]: 1.67%
- inhibition [12]: -0.54%
- inhibition [13]: -3.55%
- inhibition [14]: -0.58%
- inhibition [15]: 0.34%
- inhibition [16]: -0.27%
- inhibition [17]: 0.24%
- inhibition [18]: 0.5%
- inhibition [19]: 2.93%
- inhibition [20]: -0.9%

SMILES: CNC(=O)c1cncc(/C=C/c2ccccc2C)c1
- inhibition [1]: 0.63%
- inhibition [2]: 3.1%
- inhibition [3]: 5.48%
- inhibition [4]: 2.67%
- inhibition [5]: 0.66%
- inhibition [6]: 1.58%
- inhibition [7]: 4.02%
- inhibition [8]: 3.16%
- inhibition [9]: 7.91%
- inhibition [10]: 2.05%
- inhibition [11]: 6.66%
- inhibition [12]: 2.2%
- inhibition [13]: 9.32%
- inhibition [14]: 2.32%
- inhibition [15]: 15%
- inhibition [16]: 3.54%
- inhibition [17]: 17.4%
- inhibition [18]: -0.17%
- inhibition [19]: -0.91%
- inhibition [20]: 4.14%

SMILES: CCS(=O)(=O)c1ccc(OC)c(Nc2ncc(-c3cccc(F)c3)o2)c1
- inhibition [1]: 6.33%
- inhibition [2]: 2.66%
- inhibition [3]: 4%
- inhibition [4]: 0.06%
- inhibition [5]: 1.18%
- inhibition [6]: 3.85%
- inhibition [7]: 3.03%
- inhibition [8]: 2.82%
- inhibition [9]: 5.78%
- inhibition [10]: 7.22%
- inhibition [11]: 5.58%
- inhibition [12]: 0.71%
- inhibition [13]: 12.5%
- inhibition [14]: 1.15%
- inhibition [15]: -0.68%
- inhibition [16]: 1.63%
- inhibition [17]: 3.22%
- inhibition [18]: 0.89%
- inhibition [19]: 2.56%
- inhibition [20]: 2.75%

SMILES: COc1cccc(Nc2nccc(-c3cnn4ncccc34)n2)c1
- inhibition [1]: 4.34%
- inhibition [2]: 1.84%
- inhibition [3]: 9.81%
- inhibition [4]: 7.46%
- inhibition [5]: 6.98%
- inhibition [6]: -0.45%
- inhibition [7]: 2.03%
- inhibition [8]: 2.19%
- inhibition [9]: 10.9%
- inhibition [10]: -3.44%
- inhibition [11]: 7.99%
- inhibition [12]: 52.8%
- inhibition [13]: 71%
- inhibition [14]: 0.63%
- inhibition [15]: 6.67%
- inhibition [16]: 0.75%
- inhibition [17]: 10.4%
- inhibition [18]: -0.48%
- inhibition [19]: 4.71%
- inhibition [20]: 4.77%
